Molecules are shown by their SMILES. Activity calls are given as the source filed them.

Consider 6 compounds from PubChem BioAssay.

For assay [1], the system named is Human papillomavirus type 1a protein E7 (residues 44-93). In words: small molecules binding HPV E7 44-93 – biochemical, small-molecule microarray, residues 44-93, 635 nm fluorescence, primary screen (AID 1108).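 Further: E7 fragment applied at 1 µg/mL in TBST for 1 h at 4 C; score combines spot fluorescence with its signal to noise ratio.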 To be noted: fluorescence 635 nm, higher = more signal.
The nature of assay [2]: hepatitis C replication reporter changes, two-sided – Huh7 cells, luciferase reporter, HCV replication inhibitor project, primary screen (AID 1109).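 Further: huh7 hepatoma cells harbouring a luciferase neomycin HCV replicon reporter; luciferase luminescence as measure of HCV replicon replication; test concentration not given here.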 The settings on record: Huh7 HCV replicon luciferase reporter, 48 h; higher = more signal. In general terms: Reporter assays use an easily measured gene product as a stand-in for the process of interest.
The target of assay [3] is Left-right determination factor 2 (Homo sapiens) (UniProt O00292). Kind of assay: small molecules binding LEFTY2 protein – biochemical, small-molecule microarray, 635 nm fluorescence scan, primary screen (AID 1110). To be noted: higher = more signal.
Assay [4] deals with Calmodulin-1 (Homo sapiens) (UniProt P0DP23). In words: small molecules binding calmodulin-1 with EGTA – biochemical, small-molecule microarray, Cy5-labelled CALM1, profiling panel (AID 1111).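 Further: labelled calmodulin applied in Tris saline Tween buffer holding calcium plus EGTA and DTT.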 To be noted: Cy5-CALM1 binding fluorescence, higher = more signal.
Assay [5] has the same target. Kind of assay: small molecules binding Ca-loaded calmodulin-1 – biochemical, small-molecule microarray, Cy5-labelled CALM1, plus calcium, artefact control for SMM control-protein annotation, profiling panel (AID 1112).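 Further: score merges spot fluorescence with signal to noise from triplicate slides.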 To be noted: Cy5-CALM1 binding fluorescence, higher = more signal.
The nature of assay [6]: probe aWnt5a binding to arrayed compounds – biochemical, biotinylated probe, 635/667 nm fluorescence, primary screen (AID 1113).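 Further: score merges 667 nm fluorescence intensity with signal-to-noise per printed feature.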 To be noted: small-molecule microarray, higher = more signal.
Assay [7] in a line: probe aShh binding to arrayed compounds – biochemical, biotinylated probe, 635/667 nm fluorescence, primary screen (AID 1114).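 Further: probe is biotin-labelled aShh protein from a stem cell growth factor screen; measures binding of labelled protein to compounds printed on the slide; score merges feature fluorescence at 667 nm with signal-to-noise.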 The settings on record: small-molecule microarray, higher = more signal.
A short description of assay [8]: probe aNog binding to arrayed compounds – biochemical, biotinylated probe, 635/667 nm fluorescence, primary screen (AID 1115).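 Further: probe is biotinylated aNog protein used at 0.15 µg/mL for 1 h at 4 C; z-score combines 667 nm fluorescence of each spot with its signal to noise.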 To be noted: small-molecule microarray, higher = more signal.
The target of assay [9] is Torsin-1A-interacting protein 1 (Homo sapiens) (UniProt Q5JTV8). In words: compound microarray binding of lysate hLAP1 – cell lysate, small-molecule microarray, COS7 lysate, 635/667 nm fluorescence, primary screen (AID 1116). The settings on record: 635 nm fluorescence, higher = more signal.
Assay [10] has as its target Alpha-bungarotoxin (Bungarus multicinctus) (UniProt P60615). Kind of assay: compounds binding labelled alpha-BTX control protein – biochemical, small-molecule microarray, Alexa647 label, 635/667 nm fluorescence, artefact control for SMM control protein annotation, profiling panel (AID 1117). To be noted: alpha-BTX-A647 binding fluorescence, higher = more signal.
Assay [11] deals with Albumin (Bos taurus) (UniProt P02769). Kind of assay: compounds binding labelled BSA control protein – biochemical, small-molecule microarray, Alexa647 label, 635/667 nm fluorescence, artefact control for SMM control protein annotation, profiling panel (AID 1118).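 Further: score merges 667 nm emission intensity and signal-to-noise per printed compound spot.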 The settings on record: BSA-A647 binding, fluorescence 635 nm, higher = more signal.
A short description of assay [12]: probe aXIP binding to arrayed compounds – biochemical, NeuroSMM set, 635/667 nm fluorescence, primary screen (AID 1119).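 Further: probe is the protein aXip251-270 applied at 1 µg/mL to compound-printed slides; binding of probe to printed compounds measured as 667 nm fluorescence plus signal to noise.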 To be noted: small-molecule microarray, higher = more signal, called active from +8 up or from −8 down.
Assay [13] is described as follows: probe aNOTCH3 binding on compound microarray – biochemical, small-molecule microarray, 635/667 nm fluorescence, primary screen (AID 1120).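 Further: probe is a biotin-tagged antibody raised against NOTCH3 rather than NOTCH3 protein; score merges spot fluorescence near 667 nm with spot signal to noise.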 The settings on record: higher = more signal.
A short description of assay [14]: probe aNOTCH2 binding on compound microarray – biochemical, small-molecule microarray, 635/667 nm fluorescence, primary screen (AID 1121).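 Further: score merges feature fluorescence read at 667 nm with its signal to noise.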 The settings on record: higher = more signal.
For assay [15], the target named is Carbonic anhydrase 2 (Homo sapiens) (UniProt P00918). In words: compounds binding carbonic anhydrase 2 – biochemical, small-molecule microarray, Alexa647-labelled CAII, profiling panel (AID 1122). To be noted: CAII-A647 binding fluorescence, higher = more signal.
Assay [16] in a line: COS7 lysate on small-molecule microarray, probe aHis, 635 nm (AID 1123).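 Further: z-score combines 667nm fluorescence intensity with signal-to-noise per printed compound spot.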 To be noted: COS7 cell lysate, fluorescence, higher = more signal.
Assay [17] in a line: probe aLAP1 signal on lysate-treated microarray – cell lysate, small-molecule microarray, COS7 lysate, primary screen (AID 1124).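 Further: lysate comes from COS7 cells expressing LAP1 and is applied at 0.3 µg/mL; score merges spot fluorescence near 667 nm with signal-to-noise over triplicate slides.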 The settings on record: probe aLAP1, fluorescence, higher = more signal.
In assay [18] the test system is Sam68 (KHDRBS1). In words: compounds binding KHDRBS1 protein – biochemical, small-molecule microarray, 635 nm fluorescence, primary screen (AID 1125).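 Further: score merges 667 nm channel intensity with signal to noise over triplicate slides.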 The settings on record: higher = more signal.
The subject of assay [19] is Chordin-like protein 2 (CHRDL2). In words: compounds binding chordin-like 2 – biochemical, small-molecule microarray, 635 nm fluorescence, primary screen (AID 1126).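 Further: printed compound slides probed with Chrdl2 protein at 4 µg/mL for 1 h at 4 C; score merges 667 nm emission intensity with signal to noise over three replicate slides.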 To be noted: fluorescence 635 nm, higher = more signal.
Assay [20] has as its target Concanavalin-A (Canavalia ensiformis) (UniProt P02866). In words: compounds binding concanavalin A lectin – biochemical, small-molecule microarray, Alexa647 label, 635 nm, artefact control for SMM control protein annotation, primary screen (AID 1127).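 Further: z combines 667 nm emission intensity with signal-to-noise across three replicate slides.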 To be noted: ConA-A647 binding fluorescence, higher = more signal.

Chain of Left-right determination factor 2 (Homo sapiens) (O00292 whole entry, looked up): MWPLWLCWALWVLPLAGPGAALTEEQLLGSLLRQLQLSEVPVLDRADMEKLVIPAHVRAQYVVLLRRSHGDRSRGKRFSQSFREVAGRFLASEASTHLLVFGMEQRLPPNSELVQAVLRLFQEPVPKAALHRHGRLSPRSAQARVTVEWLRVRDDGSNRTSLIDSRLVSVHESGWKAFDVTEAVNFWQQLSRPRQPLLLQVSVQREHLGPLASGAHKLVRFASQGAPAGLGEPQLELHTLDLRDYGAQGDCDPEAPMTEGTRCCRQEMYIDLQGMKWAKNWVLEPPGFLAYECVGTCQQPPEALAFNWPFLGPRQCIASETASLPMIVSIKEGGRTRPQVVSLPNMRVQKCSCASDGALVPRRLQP
Chain of Torsin-1A-interacting protein 1 (Homo sapiens) (Q5JTV8 whole entry, looked up): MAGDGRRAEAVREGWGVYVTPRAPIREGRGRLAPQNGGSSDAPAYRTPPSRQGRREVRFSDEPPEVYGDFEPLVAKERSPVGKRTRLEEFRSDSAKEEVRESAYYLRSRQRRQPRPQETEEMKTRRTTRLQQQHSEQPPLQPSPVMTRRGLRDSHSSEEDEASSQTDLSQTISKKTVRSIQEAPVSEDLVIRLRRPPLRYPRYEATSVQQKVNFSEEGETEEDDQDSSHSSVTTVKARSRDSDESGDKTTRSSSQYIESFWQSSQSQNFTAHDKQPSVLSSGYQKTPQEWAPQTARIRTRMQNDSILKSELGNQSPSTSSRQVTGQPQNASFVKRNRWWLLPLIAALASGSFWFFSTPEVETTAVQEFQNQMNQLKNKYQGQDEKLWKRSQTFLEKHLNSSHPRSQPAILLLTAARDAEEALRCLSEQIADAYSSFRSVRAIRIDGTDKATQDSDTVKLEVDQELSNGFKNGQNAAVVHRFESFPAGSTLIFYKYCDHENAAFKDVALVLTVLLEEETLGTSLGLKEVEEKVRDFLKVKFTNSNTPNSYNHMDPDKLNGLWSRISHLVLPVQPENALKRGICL
Chain of Alpha-bungarotoxin (Bungarus multicinctus) (P60615 whole entry, looked up): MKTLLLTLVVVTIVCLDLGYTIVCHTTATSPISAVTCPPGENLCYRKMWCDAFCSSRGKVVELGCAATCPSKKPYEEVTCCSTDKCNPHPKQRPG
Chain of Concanavalin-A (Canavalia ensiformis) (P02866 whole entry, looked up): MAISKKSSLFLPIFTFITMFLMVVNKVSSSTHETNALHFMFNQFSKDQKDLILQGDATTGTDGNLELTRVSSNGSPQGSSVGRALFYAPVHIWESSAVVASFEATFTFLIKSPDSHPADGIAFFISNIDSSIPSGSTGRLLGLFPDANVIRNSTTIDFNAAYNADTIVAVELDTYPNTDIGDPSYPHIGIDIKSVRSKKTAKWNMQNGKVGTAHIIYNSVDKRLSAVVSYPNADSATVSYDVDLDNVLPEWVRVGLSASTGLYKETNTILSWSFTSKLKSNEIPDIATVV
Chain of Albumin (Bos taurus) (P02769 whole entry, looked up): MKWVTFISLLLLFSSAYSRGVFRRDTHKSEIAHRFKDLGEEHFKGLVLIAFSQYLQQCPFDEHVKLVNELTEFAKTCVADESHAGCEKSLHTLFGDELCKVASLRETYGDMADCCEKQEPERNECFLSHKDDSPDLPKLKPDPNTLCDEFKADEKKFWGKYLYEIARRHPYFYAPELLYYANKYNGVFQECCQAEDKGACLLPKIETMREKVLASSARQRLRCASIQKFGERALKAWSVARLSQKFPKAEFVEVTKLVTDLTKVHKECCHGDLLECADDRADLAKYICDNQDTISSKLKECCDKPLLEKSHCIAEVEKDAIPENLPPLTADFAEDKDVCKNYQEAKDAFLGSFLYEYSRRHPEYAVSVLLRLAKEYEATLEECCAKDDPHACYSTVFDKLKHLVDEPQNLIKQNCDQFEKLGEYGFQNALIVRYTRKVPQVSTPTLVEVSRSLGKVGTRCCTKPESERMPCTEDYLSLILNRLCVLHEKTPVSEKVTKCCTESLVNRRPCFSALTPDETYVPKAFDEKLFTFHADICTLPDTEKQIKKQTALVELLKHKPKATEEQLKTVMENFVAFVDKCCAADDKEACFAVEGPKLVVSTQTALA

For `CCOC(=O)[C@H](CC(C)C)NC(=O)CCC1CC(OC(=O)NCc2ccc3c(c2)OCO3)CC2(CCCC(COC(=O)NCCc3ccc(Cl)cc3)O2)O1` (stereo not given in full), the composite z-score in [1] was 0.838; in assay [3] it was 0.582; in assay [4] it was -0.131; in [5] it was -0.572; in assay [6], -0.0556; in [7], -0.283. In addition, the composite z-score in assay [8] was -0.363; in [9] it was 0.426; in [10], 0.983; in assay [11], 0.619; in assay [13], 0.0116; in assay [14], -0.159. For the same compound, the composite z-score in assay [15] is 0.232; in [16], 0.817; in assay [17], 0.127; in assay [18] it was 1.11; in assay [19], 0.359; in assay [20] it was -0.0326. In assay [2], this compound came in with a z-score of 0.225. Moreover, in [12], the composite Z-score was -0.232 (inactive).
Regarding `COc1cccc([C@H](O)Cn2cc(-c3ccc(CON=C(C)C)cc3)nn2)c1`, the composite z-score in assay [1] is -1.42; in assay [3] it was 0.323; in assay [4] it was -0.851; in [5], -0.679; in [6], 0.123; in [7] it was -0.229. Further, the composite z-score in [8] was -0.172; in assay [9] it was 0.56; in assay [10] it was -0.713; in assay [11], 0.212; in [13], -0.0647; in [14], 0.127. Besides, the composite z-score is -0.0261 in [15]; -0.011 in [16]; -0.169 in assay [17]; -0.937 in assay [18]; 0.0083 in [19]; -2.65 in assay [20]. This compound also gave a z-score in assay [2] of -0.657. In addition, the composite Z-score in assay [12] is -0.511 (inactive).
Regarding `COC(=O)[C@H](C)NC(=O)CCC1CC(OC(=O)NCc2ccc3c(c2)OCO3)CC2(CCCC(COC(=O)NCc3ccccc3)O2)O1` (stereo not given in full), the composite z-score is 1.25 in [1]; 0.508 in [3]; 0.202 in assay [4]; -0.558 in [5]; -0.001 in [6]; -0.0709 in assay [7]. For the same compound, the composite z-score was -0.258 in [8]; 0.179 in [9]; 0.159 in [10]; -0.372 in [11]; -0.0072 in assay [13]; -0.156 in assay [14]. In addition, the composite z-score in [15] was 0.192; in assay [16], 0.849; in assay [17], -0.0296; in [18], 1.26; in [19], 0.133; in assay [20], 0.829. Moreover, the z-score in assay [2] amounted to 0.188. The composite Z-score in assay [12] is 0.264 (inactive).
In the case of `O=C1[C@H]2[C@H]3[C@H](O)[C@H](O)CC(=NOC[C@@H](O)COCc4ccco4)[C@@H]3CC[C@H]2C(=O)N1Cc1ccc2c(c1)OCO2`, the composite z-score in [1] is -0.772; in [3], 1.44; in [4], -0.982; in assay [5] it was -2.03; in assay [6] it was -0.172; in assay [7], -0.123. Also, the composite z-score was -0.34 in assay [8]; 0.0886 in assay [9]; 0.0167 in [10]; 0.29 in assay [11]; -0.127 in assay [13]; -0.148 in assay [14]. For the same compound, the composite z-score is -0.307 in assay [15]; -0.0845 in [16]; 0.123 in assay [17]; 0.275 in assay [18]; 1.54 in [19]; -0.19 in [20]. The compound further returned a z-score in assay [2] of 0.0878. Besides, in [12], the composite Z-score is 0.564 (inactive).
`CCN1C(=O)[C@H]2[C@@H]3C(=CC[C@H]2C1=O)C(=O)[C@H]1O[C@H]1[C@H]3O`: the composite z-score is 0.53 in assay [1]; 0.705 in assay [3]; -0.575 in assay [4]; -1.4 in assay [5]; 0.0559 in assay [6]; -0.138 in assay [7]. Besides, the composite z-score in assay [8] is -0.144; in assay [9], 0.282; in [10] it was 0.0607; in assay [11], -0.458; in assay [13], -0.0258; in assay [14], -0.0531. Besides, the composite z-score in assay [15] was -0.156; in assay [16], 0.141; in [17] it was 0.426; in [18], 0.657; in assay [19] it was 1.21; in [20], 0.725. The same compound had a z-score in assay [2] of -5.32. Also, the composite Z-score in assay [12] was -0.192 (inactive).
Consider `CCc1cc2c(nc1CC)CCN(CCC(C)=NOC[C@@H](C)[C@H](OCc1ccccc1)C(C)C)C2`, for which the composite z-score was -0.461 in assay [1]; -0.964 in assay [3]; -1.3 in assay [4]; -0.139 in assay [5]; -0.247 in assay [6]; -0.0035 in assay [7]. Further, the composite z-score is -0.411 in [8]; -0.667 in assay [9]; -0.86 in assay [10]; 0.742 in assay [11]; -0.443 in [13]; -0.135 in assay [14]. The composite z-score in assay [15] was -0.25; in assay [16], -0.171; in [17] it was -0.383; in [18] it was -0.16; in [19], -1.05; in assay [20] it was -1.12. In [2], this compound gave a z-score of -1.14. Also, in [12], the composite Z-score is 0.551 (inactive).
